Only some compounds are listed: those with a hit (about 2.6% of all), similar ones and a draw of the others.
TPT1 inh – Candida albicans TPT1 enzyme inhibitors, primary screen, biochemical, fluorescence polarization; tRNA 2'-phosphotransferase TPT1 (Candida albicans SC5314); inhibition, % at 5 µM; 300,000 tested, 0.81% active; recombinant caTPT1, FP RNA substrate dephosphorylation;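 active means inhibition above the mean of all tested compounds plus 3 SD, set per screening campaign, cut at about 24% in these data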
IDE cell activ – human IDE activators in live cells, primary screen, fluorescence polarization, HEK cells, FAbeta-B substrate; Insulin-degrading enzyme (Homo sapiens), P14735; FAbeta-B cleavage; 0% vehicle, 100% cell-free pure enzyme wells; activation, % at 5.96 µM; 340,000 tested, 0.073% active;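 active means activation above the mean of all tested compounds plus 3 SD, set per screening campaign, cut at about 17% in these data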
Target sequence (P14735 whole entry, looked up): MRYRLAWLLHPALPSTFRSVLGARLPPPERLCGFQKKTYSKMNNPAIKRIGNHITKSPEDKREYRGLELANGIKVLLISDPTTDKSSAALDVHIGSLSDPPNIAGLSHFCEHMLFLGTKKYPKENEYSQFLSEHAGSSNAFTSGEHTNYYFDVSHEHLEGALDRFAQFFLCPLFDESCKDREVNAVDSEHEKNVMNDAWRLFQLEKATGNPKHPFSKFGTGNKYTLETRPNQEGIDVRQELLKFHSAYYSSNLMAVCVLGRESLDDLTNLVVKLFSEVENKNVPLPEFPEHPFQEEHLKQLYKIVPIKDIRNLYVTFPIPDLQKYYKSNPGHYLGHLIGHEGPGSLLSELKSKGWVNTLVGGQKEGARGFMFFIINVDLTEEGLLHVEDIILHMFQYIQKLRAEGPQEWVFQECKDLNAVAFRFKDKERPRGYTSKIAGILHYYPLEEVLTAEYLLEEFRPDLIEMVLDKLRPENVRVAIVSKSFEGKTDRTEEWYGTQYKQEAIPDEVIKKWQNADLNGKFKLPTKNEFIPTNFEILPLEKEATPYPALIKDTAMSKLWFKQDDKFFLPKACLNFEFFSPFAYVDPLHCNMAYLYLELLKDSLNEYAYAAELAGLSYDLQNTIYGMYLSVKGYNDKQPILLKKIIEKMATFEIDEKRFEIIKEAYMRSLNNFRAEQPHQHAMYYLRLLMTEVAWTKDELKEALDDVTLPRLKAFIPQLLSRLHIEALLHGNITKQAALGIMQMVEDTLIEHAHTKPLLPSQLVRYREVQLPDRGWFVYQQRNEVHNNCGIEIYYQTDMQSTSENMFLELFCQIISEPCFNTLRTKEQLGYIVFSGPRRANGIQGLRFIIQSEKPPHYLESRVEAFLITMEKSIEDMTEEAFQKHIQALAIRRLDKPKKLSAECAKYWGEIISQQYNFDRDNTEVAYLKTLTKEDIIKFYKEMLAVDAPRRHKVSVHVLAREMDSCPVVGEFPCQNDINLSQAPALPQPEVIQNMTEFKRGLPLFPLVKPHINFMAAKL
Myeloid diff 2 – induction of myeloid progenitor differentiation, primary screen, cell-based, flow cytometry, MLPCN library; AID 624256, 2012; 360,000 tested, 1% active; ER-HoxA9 myeloid progenitors, lysozyme-GFP differentiation; calls only at 10 µM;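 active means normalized GFP-positive differentiation at or above the plate's own cutoff, the solvent-only control mean plus 3 SD; inconclusive means no clear call, values can overlap the other calls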;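 further: cells exposed to compound for four days before flow analysis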
CRFBP-R2 agonist – agonists of CRF-BP/CRF-R2 complex, primary screen, cell-based, HEK293, calcium dye fluorescence, uHTS. activation, % at 13.2 µM. calcium dye fluorescence (FLIPR); percent of saturating CRF peptide response. CRF-binding protein / CRF receptor 2 complex (human). 350,000 tested, 0.46% active;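 active means activation of at least 50%, plus an integration ratio under a set limit after plate pattern correction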
CRFBP-R2 block – antagonists of CRF-BP/CRF-R2 complex, primary screen, cell-based, HEK293, calcium dye fluorescence, uHTS; CRF-induced calcium fluorescence; inhibition, % at 11.8 µM; AID 588475, 2011; 350,000 tested, 0.59% active;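 active means inhibition of the ligand-induced calcium signal above about 50% at the single tested concentration, limit read from the data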
IDE inh – human IDE inhibitors in live cells, primary screen, fluorescence polarization, HEK cells, FAbetaB substrate | FAbetaB cleavage | inhibition, % at 5.59 µM | 320,000 tested, 0.41% active;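 active means percent inhibition above the average of all tested compounds plus 3 SD, set per screening campaign, cut at about 16% in these data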;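 further: IDE supplied by intact live HEK cells; FP after avidin binding of uncleaved biotin substrate so inhibition keeps polarization high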
IDE cell inh cf – human IDE inhibitors in live cells, confirmation, fluorescence polarization, HEK cells, FAbetaB substrate; shares compounds with IDE inh; FAbetaB cleavage; inhibition, % at 5.59 µM; 1,200 tested, 51% active;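 active means mean inhibition across triplicate wells above the cutoff set by the earlier primary insulin-degrading enzyme screen, cut at about 16% in these data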
HEK293 tox – cytotoxicity in HEK cells, cytotoxicity control for IDE inhibitor project, cell-based, luminescence; shares compounds with IDE inh; HEK293 cytotoxicity, ATP luminescence; inhibition, % at 5.59 µM; 1,200 tested, 28% active; AID 449730, 2010; in the data active means inhibition above about 22%
A number is an active result; - = inactive; ? = inconclusive; . = no result given.

SMILES	TPT1 inh	IDE cell activ	Myeloid diff 2	CRFBP-R2 agonist	CRFBP-R2 block	IDE inh	IDE cell inh cf	HEK293 tox
C=CCc1cccc(/C=C/c2cc(=O)c3ccccc3[nH]2)c1O	-	-	-	-	-	17.1	-	-
O=C(Nc1ccc2oc(-c3ccncc3)nc2c1)c1ccc2c(c1)OCCO2	-	-	-	-	-	17.2	-	33.0
O=C(Nc1ccn(CCCNCc2ccccc2)c(=O)n1)OCc1ccccc1	.	-	-	-	-	.	.	.
COc1cc(-c2noc(C)c2C(=O)NCc2ccc3c(c2)OCO3)cc(OC)c1OC	.	-	-	-	-	-	.	.
OCCC1CN(C2CCN(c3ccccc3)CC2)CCN1Cc1ccc(F)c(F)c1 (stereo not given)	-	-	-	-	-	-	.	.
CC(C)(CC(=O)O)CC(=O)N1CCN(c2nc3ccc(Cl)cc3s2)CC1	-	-	-	-	-	16	-	-
Cc1ccccc1C(=O)c1cccn1CC(=O)NC(C)c1ccc2c(c1)OCCO2 (stereo not given)	-	-	-	-	-	-	.	.
COc1ccc(/C=C(\C#N)C(=O)Nc2cccc3ncccc23)cc1OC	-	-	-	-	-	-	.	.
CCN1C(=O)C(CC(=O)Nc2ccc(C)cc2C)Nc2cc(S(=O)(=O)N(C)C)ccc21 (stereo not given)	-	-	-	-	-	-	.	.
CCc1cccc(NC(=O)CCCCCC2NC(=O)NC2C)c1 (stereo not given)	-	-	-	-	-	22	-	-
Cc1ccc(N2CCN(C(=S)Nc3ccc(Cl)cc3)CC2)cc1	.	-	-	-	-	.	.	.
N#Cc1ccc(CSc2nnc(-c3cccnc3)n2-c2ccccc2)cc1	-	-	-	-	-	18.9	-	28.5
Cc1ccc2c(c1)CCCN2S(=O)(=O)c1cccc(C(=O)Nc2ccccc2C(=O)O)c1	-	-	-	.	.	41	23	26
CN(C)c1ccc(/C=C/C(=O)c2ccc3c(c2)OCO3)cc1	.	-	-	135.4	-	72.9	118.9	-
CCOc1ccc(C(=O)NCC(=O)OCC(=O)c2ccc3c(c2)-c2ccccc2C3)cc1	-	-	-	-	-	-	.	.
O=C(Nc1ccccc1)N1CCN(c2nc3ccccc3s2)CC1	-	-	-	-	-	18.0	-	29.7
O=C(C1=C[C@@H](C2CCCCC2)C[C@@H](OCc2ccc(CO)cc2)O1)N1CCN(Cc2ccccc2)CC1	-	-	-	-	-	18.7	-	-
O=C(COc1ccccc1/C=C1\SC(=S)NC1=O)Nc1ccc(F)cc1	.	-	-	-	-	-	.	.
CC(C)(CC(=O)O)CC(=O)N1CCCN(c2nc3ccc(Cl)cc3s2)CC1	-	-	-	-	-	-	.	.
COc1ccccc1NC(=O)c1ccccc1Nc1ccccc1	-	-	-	-	-	-	.	.
Clc1ccc(/C=C/c2ncc[nH]2)c(Cl)c1	-	-	-	-	-	18	-	-
CCOc1ccc(N=C(NN)c2ccc3ccccc3n2)cc1	-	-	-	-	-	-	.	.
COc1ccc(CC2=CC(=O)c3ccccc3C2=O)cc1	-	-	?	-	-	46	35	68
COc1ccc(C(=O)NNC(=S)NC(=O)/C=C/c2cccs2)cc1	-	-	-	-	-	-	.	.
Cc1sc2ncnc(SCC(=O)NC(=O)c3cccn3C)c2c1C	-	-	-	-	-	19.2	-	-
Cc1cccc(N2CCN(C(=O)CCCn3c(=O)c4cccn4c4cccnc43)CC2)c1C	-	-	-	-	-	25	-	23

Screens (PubChem)
